Measurements taken from PubChem BioAssay (NCI).
Several values for one entry are separate records, joined by “and”; a condition that tells them apart may be missing. Equal values may be shown once. Compounds without any hit were thinned out: in the full panel of roughly 79,000, 15% have a hit. Where a structure was tested more than once in an assay, its records may differ in their call. Activity calls are given as the source filed them. Rule as the data show it: active = growth inhibition above about 70%; inactive = the rest.

Legend:
[1] = NCI Yeast Anticancer Drug Screen. Data for the rad52 strain (AID 147);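 also: 0% = growth of vehicle-treated control cultures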; conditions: S. cerevisiae rad52 mutant growth inhibition, stronger effect = higher value
Outline: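 The repair-mutant yeast strain was incubated with compounds, then growth was read and inhibition derived relative to vehicle.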

[2] = NCI Yeast Anticancer Drug Screen. Data for the wt1 strain (AID 149);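 also: 0% = growth of vehicle-treated wt1 cultures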; conditions: S. cerevisiae wt1 strain (SPY 50644) growth inhibition, stronger effect = higher value
Outline: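 Yeast wt1 strain exposed to compounds; growth inhibition measured relative to vehicle-treated controls.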

[3] = NCI Yeast Anticancer Drug Screen. Data for the rad50EPP+ strain (AID 151);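 also: 0% = growth of vehicle-treated control cultures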; conditions: S. cerevisiae rad50 mutant strain, stronger effect = higher value
Outline: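 Vehicle-normalised growth inhibition; rad50EPP+ yeast strain, altered in DNA damage repair, compound-treated.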

[4] = NCI Yeast Anticancer Drug Screen. Data for the mgt1 strain (AID 153); conditions: S. cerevisiae mgt1 mutant growth inhibition, stronger effect = higher value
Outline: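 Vehicle-normalized growth inhibition is determined in mgt1 yeast, a strain selected for a defined alteration in DNA repair or cell cycle control.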

[5] = NCI Yeast Anticancer Drug Screen. Data for the rad50 strain (AID 155);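 also: 0% = growth of vehicle-only cultures of the same strain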; conditions: S. cerevisiae rad50 strain growth inhibition, stronger effect = higher value
Outline: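 Yeast carrying a defined DNA repair defect were exposed to test compounds, and growth was compared with vehicle-treated controls to give percent inhibition.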

[6] = NCI Yeast Anticancer Drug Screen. Data for the mec2-1 strain (AID 157); conditions: S. cerevisiae mec2-1 strain, stronger effect = higher value
Outline: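 Mutant yeast (mec2-1) grown with compound; growth inhibition relative to vehicle control reported.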

[7] = NCI Yeast Anticancer Drug Screen. Data for the rad14 strain (AID 159);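 also: 0% = growth of vehicle-treated control cultures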; conditions: S. cerevisiae rad14 strain growth inhibition, stronger effect = higher value
Outline: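 Yeast cells carrying a defined DNA-repair defect were exposed to compounds, and growth inhibition was calculated relative to vehicle-treated control cultures.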

[8] = NCI Yeast Anticancer Drug Screen. Data for the sgs1 mgt1 strain (AID 161);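 also: 0% = growth of cultures given vehicle only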; conditions: S. cerevisiae sgs1 mgt1 strain, stronger effect = higher value
Outline: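 Growth of a repair-deficient yeast mutant was monitored after compound treatment and expressed as inhibition relative to vehicle-treated cultures.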

[9] = NCI Yeast Anticancer Drug Screen. Data for the CLN2oe strain (AID 163);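 also: 0% = growth of vehicle-only control cultures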; conditions: S. cerevisiae CLN2oe strain, stronger effect = higher value
Outline: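 Compounds are applied to yeast harbouring a defined cell-cycle control change; reduced growth compared with vehicle-treated controls gives the value.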

[10] = NCI Yeast Anticancer Drug Screen. Data for the cln2 rad14 strain (AID 165);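 also: 0% = growth equal to vehicle treated cultures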; conditions: S. cerevisiae cln2 rad14 strain, stronger effect = higher value
Outline: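 Readout is yeast growth inhibition versus vehicle-treated controls, using a strain with cln2 and rad14 alterations exposed to compound.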

[11] = NCI Yeast Anticancer Drug Screen. Data for the bub3 strain (AID 167); conditions: S. cerevisiae bub3 mutant strain, stronger effect = higher value
Outline: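 Compounds were applied to a genetically altered yeast strain carrying a cell-cycle control defect. Growth inhibition was scored against vehicle-treated controls.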

[12] = NCI Yeast Anticancer Drug Screen. Data for the wt2 strain (AID 169);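 also: 0% = growth of vehicle-treated yeast cultures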; conditions: S. cerevisiae wt2 strain growth inhibition, stronger effect = higher value
Outline: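 Against vehicle-treated controls, the growth of yeast exposed to each compound was compared, and the inhibition was recorded.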

[13] = NCI Yeast Anticancer Drug Screen. Data for the mlh1 strain (AID 171);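 also: 0% = growth of vehicle-treated control cultures of the same strain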; conditions: S. cerevisiae mlh1 strain growth inhibition, stronger effect = higher value
Outline: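 Measured: yeast growth. Reference: vehicle-treated controls. Organism: strain with a defined alteration affecting DNA damage repair or cell cycle control, treated with compound.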

[14] = NCI Yeast Anticancer Drug Screen. Data for the sgs1 strain (AID 173);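 also: 0% = growth of vehicle-only control cultures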; conditions: S. cerevisiae sgs1 mutant, stronger effect = higher value
Outline: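 Each compound was added to cultures of the altered yeast strain. Growth was recorded, and inhibition was derived by comparison with vehicle controls.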

[15] = NCI Yeast Anticancer Drug Screen. Data for the mlh1 rad18 strain (AID 175); conditions: S. cerevisiae mlh1 rad18 strain growth inhibition, stronger effect = higher value
Outline: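 Genetically defined yeast (DNA repair-deficient) exposed to compounds; growth inhibition determined relative to vehicle.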

[16] = NCI Yeast Anticancer Drug Screen. Data for the rad18 strain (AID 177); conditions: S. cerevisiae rad18 mutant growth inhibition, stronger effect = higher value
Outline: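 Vehicle-treated cultures served as the baseline for scoring compound-induced growth inhibition in DNA-repair-mutant yeast.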

[17] = at 5.0 µM (retest, dose inferred, filed as 0.5)
[18] = at 50.0 µM (retest, dose inferred, filed as 5.0)

Measured: growth inhibition

CC1(C)CC(=O)C(/C=N/c2nc(-c3ccccc3)cs2)=C(O)C1
inactive: [1]; at 1.2 µM 1% | [1]; at 3.7 µM 5% | [1]; at 11.0 µM 19% | [1]; at 33.0 µM 41% | [2]; at 1.2 µM 2% | [2]; at 3.7 µM 2% | [2]; at 11.0 µM 6% | [2]; at 33.0 µM 22% | [2]; at 100.0 µM 54% | [3]; at 1.2 µM -1% | [3]; at 3.7 µM 1% | [3]; at 11.0 µM 12% | [3]; at 33.0 µM 27% | [3]; at 100.0 µM 34% | [4]; at 1.2 µM -1% | [4]; at 3.7 µM -2% | [4]; at 11.0 µM 5% | [4]; at 33.0 µM 22% | [5]; at 1.2 µM -5% | [5]; at 3.7 µM -13% | [5]; [17] -3% | [5]; at 11.0 µM -4% | [5]; at 33.0 µM 40% | [5]; [18] 57% | [6]; at 1.2 µM 2% | [6]; at 3.7 µM 2% | [6]; [17] 0% | [6]; at 11.0 µM 8% | [6]; at 33.0 µM 35% | [6]; [18] 32% | [6]; at 50.0 µM 20.1% | [7]; at 1.2 µM 3% | [7]; at 3.7 µM 5% | [7]; at 11.0 µM 17% | [7]; at 33.0 µM 45% | [8]; [17] -5% | [8]; [18] 38% | [9]; at 1.2 µM -4% | [9]; at 3.7 µM -5% | [9]; at 11.0 µM 1% | [9]; at 33.0 µM 25% | [9]; at 100.0 µM 61% | [10]; [17] 35% | [10]; [18] 21% | [10]; at 50.0 µM 45.4% | [11]; at 1.2 µM -2% | [11]; at 3.7 µM -3% | [11]; [17] -19% | [11]; at 11.0 µM -1% | [11]; at 33.0 µM 23% | [11]; [18] 19% | [11]; at 100.0 µM 68% | [12]; at 1.2 µM -2% | [12]; at 3.7 µM 1% | [12]; at 11.0 µM 7% | [12]; at 33.0 µM 36% | [13]; at 1.2 µM 0% | [13]; at 3.7 µM 3% | [13]; at 11.0 µM 12% | [13]; at 33.0 µM 45% | [14]; at 1.2 µM 2% | [14]; at 3.7 µM 5% | [14]; at 11.0 µM 26% | [14]; at 33.0 µM 63% | [15]; [17] 10% | [16]; at 1.2 µM 6% | [16]; at 3.7 µM 22%
active: [1]; at 100.0 µM 84% | [4]; at 100.0 µM 77% | [5]; at 50.0 µM 89.9% | [5]; at 100.0 µM 84% | [6]; at 100.0 µM 76% | [7]; at 100.0 µM 83% | [8]; at 50.0 µM 94.2% | [11]; at 50.0 µM 75.1% | [12]; at 100.0 µM 82% | [13]; at 100.0 µM 81% | [14]; at 100.0 µM 83% | [15]; [18] 87% | [15]; at 50.0 µM 97% | [16]; at 11.0 µM 72% | [16]; at 33.0 µM 88% | [16]; at 100.0 µM 91%

COc1cc([C@@H]2c3cc4c(cc3[C@@H](Nc3ccc(NC(=O)c5cc([N+](=O)[O-])cn5C)cc3)[C@H]3COC(=O)[C@H]23)OCO4)cc(OC)c1O
37% (inactive) and 80% (active): [15]; [17]
67.5% (inactive) and 74.8% (active): [6]; at 50.0 µM
46% (inactive) and 90% (active): [11]; [18]
67.5% (inactive) and 75.9% (active): [5]; at 50.0 µM
inactive: [1]; at 1.2 µM 25% | [2]; at 1.2 µM 9% | [2]; at 3.7 µM 20% | [2]; at 11.0 µM 26% | [2]; at 33.0 µM 32% | [2]; at 100.0 µM 36% | [3]; at 1.2 µM 4% | [3]; at 3.7 µM 10% | [3]; at 11.0 µM 27% | [3]; at 33.0 µM 14% | [3]; at 100.0 µM 22% | [4]; at 1.2 µM -3% | [4]; at 3.7 µM 5% | [4]; at 11.0 µM 14% | [4]; at 33.0 µM 35% | [4]; at 100.0 µM 41% | [5]; at 1.2 µM 11% | [6]; at 1.2 µM -16% | [6]; at 3.7 µM 6% | [6]; [17] 38% and 52% | [6]; at 11.0 µM 42% | [6]; at 33.0 µM 66% | [7]; at 1.2 µM 4% | [7]; at 3.7 µM 16% | [7]; at 11.0 µM 18% | [7]; at 33.0 µM 50% | [7]; at 100.0 µM 59% | [8]; [17] 16% and 54% | [8]; at 50.0 µM 47.5% and 67% | [9]; at 1.2 µM 19% | [9]; at 3.7 µM 23% | [9]; at 11.0 µM 44% | [9]; at 33.0 µM 58% | [10]; [17] 16% and 22% | [10]; at 50.0 µM 47% and 49.9% | [11]; at 1.2 µM -10% | [11]; at 3.7 µM 0% | [11]; [17] 19% and 42% | [11]; at 11.0 µM 14% | [11]; at 33.0 µM 36% | [11]; at 50.0 µM 26.8% and 51.2% | [11]; at 100.0 µM 43% | [12]; at 1.2 µM -28% | [12]; at 3.7 µM -12% | [12]; at 11.0 µM -8% | [12]; at 33.0 µM 6% | [12]; at 100.0 µM 17% | [13]; at 1.2 µM -15% | [13]; at 3.7 µM 5% | [13]; at 11.0 µM 22% | [13]; at 33.0 µM 39% | [13]; at 100.0 µM 53% | [14]; at 1.2 µM -6% | [14]; at 3.7 µM 6% | [14]; at 11.0 µM 30% | [14]; at 33.0 µM 44% | [14]; at 100.0 µM 49% | [16]; at 1.2 µM -9% | [16]; at 3.7 µM 3% | [16]; at 11.0 µM 27% | [16]; at 33.0 µM 43% | [16]; at 100.0 µM 53%
53% (inactive) and 93% (active): [8]; [18]
50% (inactive) and 84% (active): [10]; [18]
62% (inactive) and 95% (active): [15]; [18]
20.1% (inactive) and 74.3% (active): [15]; at 50.0 µM
active: [1]; at 3.7 µM 84% | [1]; at 11.0 µM 92% | [1]; at 33.0 µM 91% | [1]; at 100.0 µM 93% | [5]; at 3.7 µM 74% | [5]; [17] 92% and 96% | [5]; at 11.0 µM 88% | [5]; at 33.0 µM 92% | [5]; [18] 95% and 97% | [5]; at 100.0 µM 92% | [6]; [18] 79% and 96% | [6]; at 100.0 µM 74% | [9]; at 100.0 µM 77%
